According to PubChem BioAssay (Tox21):
Results filed as inconclusive are left out. Activity calls are given as the source filed them. Unless noted, the call rests on the fitted dose curve.

Target: Beta-2 adrenergic receptor (Homo sapiens) (UniProt P07550)
Assay: Adrenergic beta2 receptor (ADRB2) small molecule antagonists, cell-based qHTS assay (AID 1963592); further: nearly all actives have a fitted effect of over 50% in size
Conditions: CHO-ADRB2 cells, isoproterenol-stimulated cAMP HTRF ratio, 0.5 h; series mostly up to 92.4 µM; activity change, negative = inhibition: at the top concentration
Outline: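 Cells (CHO, stable ADRB2 overexpression) incubated 18-20hr at 37C; compounds added from DMSO; agonist mix (1nM isoproterenol, 100uM IBMX, 25uM Ro-20-1724) added; 0.5hr RT; d2-cAMP and anti-cAMP-cryptate added; 1hr RT; 665/615 nm read.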
On the % scale 0 is the no-effect control and ±100 the full control effect.

Chain of Beta-2 adrenergic receptor (Homo sapiens) (P07550 whole entry, looked up): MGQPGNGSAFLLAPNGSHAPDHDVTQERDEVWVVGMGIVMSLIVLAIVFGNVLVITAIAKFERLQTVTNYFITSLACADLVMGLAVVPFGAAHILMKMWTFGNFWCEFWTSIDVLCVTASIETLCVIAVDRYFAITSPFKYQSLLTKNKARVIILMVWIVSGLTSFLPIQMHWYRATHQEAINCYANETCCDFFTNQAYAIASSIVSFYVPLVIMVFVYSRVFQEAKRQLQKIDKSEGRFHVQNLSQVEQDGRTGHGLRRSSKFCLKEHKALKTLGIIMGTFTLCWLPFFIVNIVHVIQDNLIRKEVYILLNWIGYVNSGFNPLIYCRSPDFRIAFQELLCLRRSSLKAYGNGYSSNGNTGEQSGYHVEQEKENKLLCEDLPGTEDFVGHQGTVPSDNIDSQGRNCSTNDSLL

Compound | activity change, negative = inhibition
CCCOC(=O)CC | 4.86% (inactive)
C=CCOCC(O)CS(=O)(=O)O (stereo unspecified) | 3.01% (inactive)
CCCCNCC | -0.285% (inactive)
CCCC1CCC(=O)CC1 | 2.19% (inactive)
CCC(C)COC(C)=O (stereo unspecified) | 2.73% (inactive)
CCCNC(C)(C)COC(=O)c1ccccc1 | -14.8% [at 42.5 µM] (inactive)
Cc1ccc(C#N)cc1 | -8.72% (inactive)
CCN(CC)CCNC(C(=O)OCCC(C)C)c1ccccc1 (stereo unspecified) | 2.7% [at 42.5 µM] (inactive)
CCOC(=O)CC(C)C | 22.6% (inactive)
CCCCCCCCCCCCC1CO1 (stereo unspecified) | -0.262% (inactive)
O=C(O)/C=C(\CC(=O)O)C(=O)O | -1.84% [at 42.5 µM] (inactive)
CCCCCCCCS(=O)(=O)O | 2.79% (inactive)
CC(C)CCCCCOC(=O)CCCCC(=O)OCCCCCC(C)C | 3.93% (inactive)
CCOc1ccc(NC(N)=O)cc1 | -2.85% (inactive)
CC1(C)CC(O)CC(C)(C)N1[O] | -5.94% (inactive)
CC(C)COC(=O)CCCCC(=O)OCC(C)C | 0.377% (inactive)
O=C1NCC2(CCN(CCc3ccccc3)CC2)O1 | -11.5% [at 42.5 µM] (inactive)
C=C(C)C(=O)OCC | 1.11% (inactive)
CC(CO)(CO)[N+](=O)[O-] | -1.68% (inactive)

Compound | activity change, negative = inhibition
C=CCCCCCCCCCCCCCC | 8.54% [at 19 µM] (inactive)
OC(C#CCN1CCCC1)(c1ccccc1)c1ccccc1 | -23.3% [at 42.5 µM] (inactive)
C=C(C)[C@@H]1CC=C(C)C(=O)C1 | -12.4% (inactive)
CCC(C)N (stereo unspecified) | 3.83% (inactive)
COC(C)=O | 0.0926% (inactive)
CCCCN1C[C@H](O)[C@@H](O)[C@H](O)[C@H]1CO | 8.6% [at 42.5 µM] (inactive)
CC(=O)OCC(=O)NCCCOc1cccc(CN2CCCCC2)c1 | 0.86% [at 42.5 µM] (inactive)
OC1CCCCC1c1ccccc1 (stereo unspecified) | -0.571% (inactive)
CCCCCCCCCCC=O | 2.75% (inactive)
CC(C)(C)CC(C)(C)N | 4.24% (inactive)
C=CCCCCCCCCOC(C)=O | 3.37% (inactive)
CC(N=C(NC#N)Nc1ccncc1)C(C)(C)C (stereo unspecified) | 2.71% [at 42.5 µM] (inactive)
OCCC1CCCCN1 (stereo unspecified) | -9.07% (inactive)
C[C@]12CCC(=O)C=C1CC[C@H]1[C@@H]3CC[C@](O)(C(=O)CO)[C@@]3(C)C[C@H](O)[C@@]12F | 9.09% [at 42.5 µM] (inactive)
CCC(C)(CCC(C)C)C(=O)O (stereo unspecified) | 3.01% (inactive)
COP(=O)(O)OP(=O)(O)OC | 0.0646% (inactive)
CCCC(=O)OC/C=C(\C)CCC=C(C)C | -10.4% (inactive)
NNC(=O)CP(=O)(c1ccccc1)c1ccccc1 | -21.1% [at 42.5 µM] (inactive)

Target: Beta-2 adrenergic receptor (Homo sapiens) (UniProt P07550)
Assay: Adrenergic beta2 receptor (ADRB2) small molecule agonists, cell-based qHTS assay (AID 1963593);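 further: CHO cells stably overexpressing human ADRB2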
Conditions: CHO-ADRB2 cells, cAMP HTRF, 30 min; series mostly up to 92.4 µM; activation: at the top concentration
Outline: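 CHO cells stably over-expressing ADRB2 were plated overnight at 37C, then dosed with compounds plus a stimulation mix containing 100uM IBMX and 25uM Ro-20-1724 for 0.5hr at room temperature. cAMP was measured by HTRF competition, 1hr.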

Compound | activation
C=CC(=O)N1CCOCC1 | 6.34% (inactive)
Cc1nnc(SCC2=C(C(=O)O)N3C(=O)[C@@H](NC(=O)Cn4cnnn4)[C@H]3SC2)s1 | -28% [at 42.5 µM] (inactive)
C[C@H](NC(CCc1ccccc1)C(=O)O)C(=O)N1CCC[C@H]1C(=O)O (stereo partly specified) | 7.44% [at 42.5 µM] (inactive)

Target: D(2) dopamine receptor (Homo sapiens) (UniProt P14416)
Assay: Dopamine D2 receptor (DRD2) small molecule agonists, cell-based qHTS assay (AID 1963594); further: nearly all actives have a fitted effect of over 35% in size
Conditions: HEK293-DRD2 cAMP HTRF, agonist mode, 30 min; series mostly up to 92.4 µM; activation: at the top concentration
Outline: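 HEK293 cells stably expressing human DRD2, pre-treated with PDE inhibitor Ro20-1724 (0.1 mM final) and compound 10 min at room temperature, then stimulated with NKH477 (200nM […]) for 30 min. cAMP read by HTRF (665/620 nm).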

Chain of D(2) dopamine receptor (Homo sapiens) (P14416 whole entry, looked up): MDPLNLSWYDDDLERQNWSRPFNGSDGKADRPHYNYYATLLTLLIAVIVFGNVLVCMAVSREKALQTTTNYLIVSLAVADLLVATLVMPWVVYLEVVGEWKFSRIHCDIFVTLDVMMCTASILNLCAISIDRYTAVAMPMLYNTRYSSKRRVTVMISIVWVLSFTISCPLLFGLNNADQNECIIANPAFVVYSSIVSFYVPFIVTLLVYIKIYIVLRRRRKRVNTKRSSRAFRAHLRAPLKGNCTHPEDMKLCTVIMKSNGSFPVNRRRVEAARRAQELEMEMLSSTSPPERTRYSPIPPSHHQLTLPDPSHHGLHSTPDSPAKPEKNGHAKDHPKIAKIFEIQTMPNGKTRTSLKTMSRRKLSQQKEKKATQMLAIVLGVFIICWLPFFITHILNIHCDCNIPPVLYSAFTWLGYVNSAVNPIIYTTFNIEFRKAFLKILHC

Compound | activation
CCCOC(=O)CC | 5.68% (inactive)
C=CC(=O)N1CCOCC1 | 6.51% (inactive)
C=CCOCC(O)CS(=O)(=O)O (stereo unspecified) | 0.0946% (inactive)
CCCCNCC | 0.144% (inactive)
CCCC1CCC(=O)CC1 | -0.398% (inactive)
CCC(C)COC(C)=O (stereo unspecified) | 2.04% (inactive)
CCCNC(C)(C)COC(=O)c1ccccc1 | -7.49% [at 42.5 µM] (inactive)
Cc1ccc(C#N)cc1 | -0.172% (inactive)
Cc1nnc(SCC2=C(C(=O)O)N3C(=O)[C@@H](NC(=O)Cn4cnnn4)[C@H]3SC2)s1 | -1.72% [at 42.5 µM] (inactive)
CCN(CC)CCNC(C(=O)OCCC(C)C)c1ccccc1 (stereo unspecified) | -12.5% [at 42.5 µM] (inactive)
CCOC(=O)CC(C)C | -5.55% (inactive)
CCCCCCCCCCCCC1CO1 (stereo unspecified) | 2.99% (inactive)
O=C(O)/C=C(\CC(=O)O)C(=O)O | -9.54% [at 42.5 µM] (inactive)
CCCCCCCCS(=O)(=O)O | 0.0868% (inactive)
CC(C)CCCCCOC(=O)CCCCC(=O)OCCCCCC(C)C | 3.5% (inactive)
CCOc1ccc(NC(N)=O)cc1 | -1.72% (inactive)
CC1(C)CC(O)CC(C)(C)N1[O] | -10.7% (inactive)
CC(C)COC(=O)CCCCC(=O)OCC(C)C | -12.5% (inactive)
O=C1NCC2(CCN(CCc3ccccc3)CC2)O1 | -10.4% [at 42.5 µM] (inactive)

Compound | activation
C=C(C)C(=O)OCC | 0.169% (inactive)
CC(CO)(CO)[N+](=O)[O-] | 2.48% (inactive)
C=CCCCCCCCCCCCCCC | -4.33% [at 19 µM] (inactive)
OC(C#CCN1CCCC1)(c1ccccc1)c1ccccc1 | -7.32% [at 42.5 µM] (inactive)
C=C(C)[C@@H]1CC=C(C)C(=O)C1 | 6.57% (inactive)
CCC(C)N (stereo unspecified) | 1.96% (inactive)
COC(C)=O | -0.307% (inactive)
CCCCN1C[C@H](O)[C@@H](O)[C@H](O)[C@H]1CO | -5.28% [at 42.5 µM] (inactive)
OC1CCCCC1c1ccccc1 (stereo unspecified) | 2.83% (inactive)
CCCCCCCCCCC=O | 2.48% (inactive)
CC(C)(C)CC(C)(C)N | 3.15% (inactive)
C=CCCCCCCCCOC(C)=O | 11.4% (inactive)
C[C@H](NC(CCc1ccccc1)C(=O)O)C(=O)N1CCC[C@H]1C(=O)O (stereo partly specified) | -4.35% [at 42.5 µM] (inactive)
CC(N=C(NC#N)Nc1ccncc1)C(C)(C)C (stereo unspecified) | -8.56% [at 42.5 µM] (inactive)
OCCC1CCCCN1 (stereo unspecified) | -14.1% (inactive)
CCC(C)(CCC(C)C)C(=O)O (stereo unspecified) | 2.26% (inactive)
CCCC(=O)OC/C=C(\C)CCC=C(C)C | 1.66% (inactive)
NNC(=O)CP(=O)(c1ccccc1)c1ccccc1 | -10.7% [at 42.5 µM] (inactive)

Target: D(2) dopamine receptor (Homo sapiens) (UniProt P14416)
Assay: Dopamine D2 receptor (DRD2) small molecule antagonists, cell-based qHTS assay (AID 1963595; active means well fitted inhibition curve with a large enough effect in the signal ratio in the repeat runs, with a control signal flat; the % refers to the signal ratio)
Conditions: HEK293-DRD2 cAMP HTRF antagonist mode; series mostly up to 92.4 µM; activity change, negative = inhibition: at the top concentration
Outline: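 DRD2-HEK293; 0.1 mM Ro20-1724; cpd 10 min RT; NKH477 200 nM + quinpirole 12 nM, 30 min RT; HTRF cAMP (cAMP-d2/anti-cAMP cryptate), 665/620 nm ratio after 1 h.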

Compound | activity change, negative = inhibition
CCCOC(=O)CC | 4.51% (inactive)
C=CC(=O)N1CCOCC1 | -2.7% (inactive)
C=CCOCC(O)CS(=O)(=O)O (stereo unspecified) | 4.17% (inactive)
CCCCNCC | -6.87% (inactive)
CCCC1CCC(=O)CC1 | 9.86% (inactive)
CCC(C)COC(C)=O (stereo unspecified) | -0.552% (inactive)
CCCNC(C)(C)COC(=O)c1ccccc1 | -1.12% [at 42.5 µM] (inactive)
Cc1ccc(C#N)cc1 | 6% (inactive)
Cc1nnc(SCC2=C(C(=O)O)N3C(=O)[C@@H](NC(=O)Cn4cnnn4)[C@H]3SC2)s1 | 2.37% [at 42.5 µM] (inactive)
CCN(CC)CCNC(C(=O)OCCC(C)C)c1ccccc1 (stereo unspecified) | -14.8% [at 42.5 µM] (inactive)
CCOC(=O)CC(C)C | 19.2% (inactive)
CCCCCCCCCCCCC1CO1 (stereo unspecified) | -0.0563% (inactive)
O=C(O)/C=C(\CC(=O)O)C(=O)O | 1.07% [at 42.5 µM] (inactive)
CCCCCCCCS(=O)(=O)O | -0.207% (inactive)
CC(C)CCCCCOC(=O)CCCCC(=O)OCCCCCC(C)C | 0.758% (inactive)
CCOc1ccc(NC(N)=O)cc1 | 1.67% (inactive)
CC1(C)CC(O)CC(C)(C)N1[O] | 9.35% (inactive)
CC(C)COC(=O)CCCCC(=O)OCC(C)C | -1.2% (inactive)
O=C1NCC2(CCN(CCc3ccccc3)CC2)O1 | -25.1% [at 42.5 µM] (inactive)
C=C(C)C(=O)OCC | 0.113% (inactive)

Compound | activity change, negative = inhibition
CC(CO)(CO)[N+](=O)[O-] | 1.74% (inactive)
C=CCCCCCCCCCCCCCC | -4.22% [at 18.9 µM] (inactive)
OC(C#CCN1CCCC1)(c1ccccc1)c1ccccc1 | 0.641% [at 42.5 µM] (inactive)
C=C(C)[C@@H]1CC=C(C)C(=O)C1 | -2.02% (inactive)
CCC(C)N (stereo unspecified) | 8.91% (inactive)
COC(C)=O | 1.57% (inactive)
CCCCN1C[C@H](O)[C@@H](O)[C@H](O)[C@H]1CO | -6.19% [at 42.5 µM] (inactive)
CC(=O)OCC(=O)NCCCOc1cccc(CN2CCCCC2)c1 | 14.4% [at 42.5 µM] (inactive)
OC1CCCCC1c1ccccc1 (stereo unspecified) | 11.7% (inactive)
CCCCCCCCCCC=O | 3.15% (inactive)
CC(C)(C)CC(C)(C)N | -0.985% (inactive)
C=CCCCCCCCCOC(C)=O | -3.43% (inactive)
CC(N=C(NC#N)Nc1ccncc1)C(C)(C)C (stereo unspecified) | 14.2% [at 42.5 µM] (inactive)
OCCC1CCCCN1 (stereo unspecified) | -4.87% (inactive)
C[C@]12CCC(=O)C=C1CC[C@H]1[C@@H]3CC[C@](O)(C(=O)CO)[C@@]3(C)C[C@H](O)[C@@]12F | 0.811% [at 42.5 µM] (inactive)
CCC(C)(CCC(C)C)C(=O)O (stereo unspecified) | 18.4% (inactive)
COP(=O)(O)OP(=O)(O)OC | -1.97% (inactive)
CCCC(=O)OC/C=C(\C)CCC=C(C)C | -1.19% (inactive)
NNC(=O)CP(=O)(c1ccccc1)c1ccccc1 | -1.45% [at 42.5 µM] (inactive)
